The list is not random: actives were taken first. Their share in the collection is about 12%.
Sfp inh: inhibitors of Bacillus subtilis Sfp phosphopantetheinyl transferase; Biochemical Sfp PPTase activity, qHTS; Potency, µM, inactives show largest response in the series, negative = inhibition, hits mostly inhibitors; 3.5% of 310,000 active;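 further: the enzyme is Sfp with the accession as filed and its product quenches rhodamine fluorescence; potency means the concentration at half of the fitted maximal effect; 0% = enzyme reaction without inhibitor and -100% = no enzyme wells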
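Fluorescence-quenching assay: 15 nM Sfp-PPTase preincubated 15 min at room temperature with compound, then 5 uM rhodamine-CoA and 12.5 uM BHQ-2-labelled YbbR peptide added. Fluorescence (ex 525/em 598 nm) read at start and after 30 min; difference gives rate.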
ALDH1A1 inh-1: ALDH1A1 (human) enzyme inhibition. P00352. Purified ALDH1A1, NADH fluorescence, propionaldehyde substrate. Potency, µM (highest dose often 75.3 µM), without a hit: top-dose activity, negative = inhibition, usual class: inhibitors. 7.3% of 220,000 active. AID 1030; active means well fitted inhibition curve with a large enough effect, not every such curve was filed as active; inconclusive means small, poorly fitted or top-dose-only effect, or another doubt; inactive means no such curve, though single readings can be large or run the other way;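 further: potency means the concentration at half of the fitted maximal effect; plate controls were no enzyme wells and a reference inhibitor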
Target sequence (P00352 whole entry, looked up): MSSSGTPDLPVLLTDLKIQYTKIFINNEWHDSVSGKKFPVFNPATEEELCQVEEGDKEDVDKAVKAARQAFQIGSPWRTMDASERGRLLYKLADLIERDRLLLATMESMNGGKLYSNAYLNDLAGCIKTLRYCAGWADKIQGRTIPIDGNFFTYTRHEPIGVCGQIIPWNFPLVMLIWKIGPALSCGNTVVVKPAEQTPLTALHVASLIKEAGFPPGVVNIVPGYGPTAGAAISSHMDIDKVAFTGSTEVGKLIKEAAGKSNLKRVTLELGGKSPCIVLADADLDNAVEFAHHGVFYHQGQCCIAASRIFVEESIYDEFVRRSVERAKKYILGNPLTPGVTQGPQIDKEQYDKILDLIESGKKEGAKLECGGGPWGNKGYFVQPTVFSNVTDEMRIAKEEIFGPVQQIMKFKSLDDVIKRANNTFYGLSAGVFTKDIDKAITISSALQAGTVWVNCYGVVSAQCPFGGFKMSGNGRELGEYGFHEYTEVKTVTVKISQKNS
Gal4-VP16 FLuc: counter-screen for ROR gamma inhibitors: Gal4-VP16 reporter. Drosophila S2 Gal4-VP16 UAS-luciferase, luminescence, 20 h. Potency, µM (highest dose often 53.6 µM), inactives show at the top dose activity, negative = inhibition, actives largely listed as inhibitors. 3.5% of 310,000 active. AID 2546;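 further: Gal4-VP16 expression switched on by copper sulfate through the metallothionein promoter; potency means the concentration at half of the fitted maximal effect; on the % scale 0 is the no-effect control and ±100 the full control effect; nearly all actives have a fitted effect of over 50% in size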
PLK1 PBD inh: PLK1 (human) polo-box domain binding inhibition | AID 720504 | 2.8% of 360,000 active | Potency, µM, for inactives: max response, negative = inhibition, hits mostly inhibitors | Plk1 PBD binding of FITC phosphopeptide, fluorescence polarization; further: potency means the concentration at half of the fitted maximal effect; series mostly up to about 57 µM; on the % scale 0 is the no-effect control and ±100 the full control effect; nearly all actives have a fitted effect of over 65% in size
RORgamma inh: blocks mouse ROR gamma transcriptional activity. P51450. Drosophila S2 Gal4-RORgamma UAS-luciferase reporter, 20 h. Potency, µM (series often up to 53.6 µM), inactives show top-dose activity change, negative = inhibition, usual class: inhibitors. 5.4% of 310,000 active; further: potency means the concentration at half of the fitted maximal effect; on the % scale 0 is the no-effect control and ±100 the full control effect; nearly all actives have a fitted effect of over 60% in size
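Read-out: Photinus luciferase luminescence; inhibitors lower reporter signal. Insect Schneider cells with Gal4-ROR gamma fusion under metallothionein promoter, UAS reporter; 700 uM final copper sulfate induction, 20 hr, ambient temperature.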
ALDH1A1 inh-2: Confirms inhibition of human ALDH1A1 with counterscreen | purified ALDH1A1, NADH fluorescence, propionaldehyde/NAD+ | 90% of 90 active | Potency, µM (top dose mostly 57.1 µM), for inactives: at the top dose activity change, negative = inhibition, hits mostly inhibitors | AID 493210 | shares compounds with ALDH1A1 inh-1; calls by dose curve
Sfp PPTase conf: confirmation of Bacillus subtilis Sfp PPTase inhibitors; shares compounds with Sfp inh; Sfp PPTase enzymatic assay, qHTS titration; Potency, µM (doses to about 114 µM), without a hit: at the top dose activity change, negative = inhibition, usual class: inhibitors; 79% of 380 active;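 further: potency means the concentration at half of the fitted maximal effect; plate controls were uninhibited Sfp reaction for no effect and no enzyme control for full effect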
Target sequence (Q9F4F7 whole entry, looked up): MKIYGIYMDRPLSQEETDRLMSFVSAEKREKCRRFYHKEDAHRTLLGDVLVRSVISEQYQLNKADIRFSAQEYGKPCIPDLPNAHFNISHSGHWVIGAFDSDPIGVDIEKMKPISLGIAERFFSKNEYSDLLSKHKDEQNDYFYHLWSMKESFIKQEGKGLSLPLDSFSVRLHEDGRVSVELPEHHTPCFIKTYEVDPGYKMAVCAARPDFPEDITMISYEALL
Sfp gel assay: Inhibits B. subtilis Sfp phosphopantetheinylation. shares compounds with Sfp inh. purified Sfp, gel-based phosphopantetheinylation read-out. Potency, µM, actives largely listed as inhibitors. 20% of 210 active;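 active means potency below 100 µM; inconclusive means dose-dependent response but potency above 100 µM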;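 further: band intensities scaled against SCH202676 control wells before curve fitting; potency is an IC50 for inhibitors of Sfp transfer activity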
Numbers without * were called inactive; ! = not active in a repeat; [ ] = another dose, or the depositor's remark. Unless noted, the call rests on the fitted dose curve; in most records, active means well fitted curve in the direction sought with a large enough effect; inconclusive means small, poorly fitted or top-dose-only effect, or another doubt; inactive means no such curve, though single readings can be large; an effect the other way counts as inactive or inconclusive.

Results for CSc1ccc(C(=O)C2CCCN(Cc3cccnc3)C2)cc1 (stereo not drawn) ?
Sfp inh: 15%; ALDH1A1 inh-1: -2%; Gal4-VP16 FLuc: -11%; PLK1 PBD inh: -20%; RORgamma inh: inconclusive

What do the screens show for `Nc1c(C(=O)Nc2ccc([As](=O)(O)O)cc2)cnc2nnnn12`?
ALDH1A1 inh-1: -4%[13.5 µM]

Results for CN(C)c1ccc(/C=C2\CCCN=C2c2cccnc2)cc1 ?
Sfp inh: -14%; ALDH1A1 inh-1: inconclusive; Gal4-VP16 FLuc: 1%; RORgamma inh: -37%

How did COc1ccc(S(=O)(=O)Nc2cc([N+](=O)[O-])ccc2OC)cc1 do in these assays?
Sfp inh: 10%; ALDH1A1 inh-1: inconclusive; Gal4-VP16 FLuc: -16%; PLK1 PBD inh: -1%; RORgamma inh: 37%

How did O=C(Cn1c(=S)[nH]c2ccccc2c1=O)N1CCC2(CC1)OCCO2 do in these assays?
Sfp inh: 0%; ALDH1A1 inh-1: 5%; Gal4-VP16 FLuc: -4%; PLK1 PBD inh: -6%; RORgamma inh: -11%

Results for CCOC(=O)C1C(C=C(C)C)C1(C)C (stereo not drawn) ?
Sfp inh: 5%; ALDH1A1 inh-1: 8%; Gal4-VP16 FLuc: 6%; RORgamma inh: 2%

Results for NC(=O)c1ncn(C2OC(CO)C(O)C2O)n1 (stereo not drawn) ?
Sfp inh: 56µM*; ALDH1A1 inh-1: -10%; Gal4-VP16 FLuc: -9%; RORgamma inh: -18%; Sfp PPTase conf: 83µM*; Sfp gel assay: 56µM*

How did Nc1nc(O)c(-c2ccccc2)o1 do in these assays?
Sfp inh: -10%; Gal4-VP16 FLuc: 1%; RORgamma inh: 14%

What do the screens show for `CCC(C=C[C@@H]1OC(=O)C=C[C@H]1C)=C[C@H](C)CC=CC(C)=C[C@@H](C)C(=O)[C@@H](C)[C@H](O)[C@@H](C)CC(C)=CC(=O)O`?
Sfp inh: 0.71µM*; ALDH1A1 inh-1: 0.22µM*; Gal4-VP16 FLuc: 1.3µM*; RORgamma inh: inconclusive; ALDH1A1 inh-2: 1.1µM*

What do the screens show for `C=C(C)[C@H]1CN[C@H](C(=O)O)[C@H]1CC(=O)O`?
Sfp inh: 40µM*!; ALDH1A1 inh-1: 20µM*!; Gal4-VP16 FLuc: inconclusive; PLK1 PBD inh: 0%; RORgamma inh: -2%; Sfp PPTase conf: 12%; Sfp gel assay: inactive

How did CCCCC/C=C\C/C=C\C/C=C\C/C=C\CCCC(=O)NCCc1ccc(O)c(O)c1 do in these assays?
Sfp inh: 45µM*!; ALDH1A1 inh-1: 16µM*!; Gal4-VP16 FLuc: -28%; RORgamma inh: 11µM*!

How did CN[C@@H](C)[C@H](O)c1ccccc1 do in these assays?
ALDH1A1 inh-1: 0.5µM*; ALDH1A1 inh-2: 0.45µM*

What do the screens show for `CCOC(=O)c1c(/N=C/c2c(O)n(-c3ccccc3F)c(=S)[nH]c2=O)sc2c1CCCC2`?
Sfp inh: 13µM*; ALDH1A1 inh-1: 1.3µM*; Gal4-VP16 FLuc: -6%; PLK1 PBD inh: 24µM*; RORgamma inh: 3%; Sfp PPTase conf: 19µM*

Results for CC(C)OC(=O)c1c(N)n(Cc2ccco2)c2nc3ccccc3nc12 ?
Sfp inh: 50µM*; ALDH1A1 inh-1: inconclusive; Gal4-VP16 FLuc: -4%; PLK1 PBD inh: -10%; RORgamma inh: 19%

How did Nc1nc(/C(=C/CC(=O)O)C(=O)NC2C(=O)N3C(C(=O)O)=CCSC23)cs1 (stereo not drawn) do in these assays?
Sfp inh: 56µM*; ALDH1A1 inh-1: inconclusive; Gal4-VP16 FLuc: 2%; RORgamma inh: 9%; Sfp PPTase conf: 42µM*; Sfp gel assay: inconclusive

What do the screens show for `CCOC(=O)[C@]1(C#N)[C@@H]2C=CC(C(C)=O)=CN2[C@@H](C(N)=O)[C@@H]1c1ccsc1`?
Sfp inh: 40µM*; ALDH1A1 inh-1: inconclusive; Gal4-VP16 FLuc: 20µM*; PLK1 PBD inh: inconclusive; RORgamma inh: 29%; Sfp PPTase conf: inconclusive; Sfp gel assay: inconclusive

What do the screens show for `COc1ccc2cc1Oc1ccc(cc1)C[C@H]1c3cc(c(OC)cc3CCN1C)Oc1c(OC)c(OC)cc3c1[C@@H](C2)N(C)CC3`?
Sfp inh: -2%; ALDH1A1 inh-1: 4%[13.5 µM]; Gal4-VP16 FLuc: -11%[17 µM]; PLK1 PBD inh: -1%; RORgamma inh: -16%[16.9 µM]

Results for O=c1[nH]c2ccccc2n1C1CCN(CCCC(c2ccc(F)cc2)c2ccc(F)cc2)CC1 ?
Sfp inh: 45µM*!; ALDH1A1 inh-1: 0%; Gal4-VP16 FLuc: inconclusive; PLK1 PBD inh: -7%; RORgamma inh: inconclusive; Sfp PPTase conf: 42µM*; Sfp gel assay: inconclusive

How did O=c1oc(Cl)c(Cl)c2ccccc12 do in these assays?
Sfp inh: 35µM*; ALDH1A1 inh-1: 0.56µM*; PLK1 PBD inh: 0.34µM*; ALDH1A1 inh-2: 0.25µM*

How did N=C(N)SCc1ccc(Cl)c2ccccc12 (tested in a mixture with another compound) do in these assays?
ALDH1A1 inh-1: -1%[13.5 µM]

What do the screens show for `CC(=O)OC1CCC23C(=O)OC45CCC(C6=CC(=O)OC6)C4(C)CCC2C5CCC3(O)C1` (stereo not drawn)?
Sfp inh: 5%; ALDH1A1 inh-1: 1%; Gal4-VP16 FLuc: -7%; RORgamma inh: -13%

What do the screens show for `Nc1ccccc1C(=O)OCc1ccc([N+](=O)[O-])cc1`?
Sfp inh: 16%; ALDH1A1 inh-1: 5%; Gal4-VP16 FLuc: -2%; PLK1 PBD inh: -4%; RORgamma inh: 7%

What do the screens show for `COc1ccc2c(c1)CCC1[C@@H]2CCC2(C)[C@@H](NCCCCCCN3C(=O)C=CC3=O)CC[C@@H]12` (stereo partly drawn)?
Sfp inh: -26%; ALDH1A1 inh-1: 0.11µM*; Gal4-VP16 FLuc: 6%; RORgamma inh: 19%; ALDH1A1 inh-2: 0.5µM*

How did COc1ccc(C=O)cc1 do in these assays?
ALDH1A1 inh-1: 7.9µM*; Gal4-VP16 FLuc: 2%; PLK1 PBD inh: -4%; RORgamma inh: 2%

What do the screens show for `O=C(N/N=C/c1cccc([N+](=O)[O-])c1)c1cnccn1`?
Sfp inh: -5%; ALDH1A1 inh-1: 8%; Gal4-VP16 FLuc: -6%; PLK1 PBD inh: -2%; RORgamma inh: inconclusive
